Test results taken from PubChem BioAssay (EPA / NIEHS).
“And” between values parts separate entries of the source, which are not always exact repeats. Equal values may be shown once. Some structures have more than one record in an assay (separate samples or runs), and their calls can disagree. The source made the active and inactive calls. How the source made its calls: active means hit-call score of the fitted dose curve at least 0.9, where 1 is the maximum; inactive means score below 0.9.

Experiments:
KRT18 (gene 3875) [1] = experiment: BSK_BF4T_Keratin818: BioMAP Diversity Plus: BF4T Assay for Keratin 818 Biomarker Activity (AID 2284266); conditions: primary human bronchial epithelial cells with fibroblasts
In short: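 Co-culture of human bronchial epithelial cells and dermal fibroblasts, chemical exposure 24 h. Keratin 8/18 measured by ELISA; positive-direction fit vs DMSO. SRB total protein run in parallel cultures for cytotoxicity.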

[2] = BSK_MyoF_SRB: Viability Assessment in the BioMAP Diversity Plus: MyoF Assay (AID 2284267); conditions: primary human lung fibroblasts;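 further: total protein by SRB absorbance in parallel cultures as cytotoxicity measure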
In short: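 Human lung fibroblasts dosed with chemical and assessed 24 h later for overt cytotoxicity in parallel cultures. Total protein quantified by sulforhodamine B staining (0.1% SRB after 10% TCA fixation), read at 560 nm, analysed in positive direction versus DMSO baseline.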

[3] = read-out: Matrix Metallopeptidase 1 (MMP1), MMP1 (gene 4312); experiment: BSK_MyoF_MMP1: BioMAP Diversity Plus: MyoF Assay for Matrix Metallopeptidase 1 (MMP1) Biomarker Activity (AID 2284268); conditions: primary human lung fibroblasts
In short: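 MMP1 measured by ELISA 24 h after dosing primary human lung fibroblasts; cytotoxicity checked in parallel cultures by sulforhodamine B total-protein staining read at 560 nm.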

[4] = read-out: TIMP metallopeptidase inhibitor 1 (TIMP1), TIMP1 (gene 7076); experiment: BSK_MyoF_TIMP1: BioMAP Diversity Plus: MyoF Assay for TIMP metallopeptidase inhibitor 1 (TIMP1) Biomarker Activity (AID 2284269); conditions: primary human lung fibroblasts
In short: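 Primary human lung fibroblasts, MyoF multiplex system; chemical exposure 24 h; TIMP-1 by ELISA; positive fitting direction vs DMSO control.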

[5] = read-out: Matrix Metallopeptidase 1 (MMP1), MMP1 (gene 4312); experiment: BSK_BF4T_MMP1: BioMAP Diversity Plus: BF4T Assay for Matrix Metallopeptidase 1 (MMP1) Biomarker Activity (AID 2284270); conditions: primary human bronchial epithelial cells with fibroblasts
In short: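 Co-culture of human bronchial epithelial cells and dermal fibroblasts; MMP-1 levels measured by ELISA 24 hours after chemical dosing, relative to DMSO. Cytotoxicity checked in parallel cultures by SRB total-protein staining.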

[6] = read-out: Tissue plasminogen activator (tPA), PLAT (gene 5327); experiment: BSK_BF4T_tPA: BioMAP Diversity Plus: BF4T Assay for Tissue plasminogen activator (tPA) Biomarker Activity (AID 2284272); conditions: primary human bronchial epithelial cells with fibroblasts
In short: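 tPA level quantified by ELISA at 24 h post-treatment in bronchial epithelial/dermal fibroblast co-cultures, gain of signal scored against DMSO baseline. Parallel cultures stained with 0.1% SRB (560 nm) to flag overt cytotoxicity.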

[7] = read-out: Plasminogen Activator Inhibitor-1 (PAI1), SERPINE1 (gene 5054); experiment: BSK_BF4T_PAI1: BioMAP Diversity Plus: BF4T Assay for Plasminogen Activator Inhibitor-1 (PAI1) Biomarker Activity (AID 2284273); conditions: primary human bronchial epithelial cells with fibroblasts
In short: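 Co-culture of human bronchial epithelial cells and dermal fibroblasts exposed to compound for 24 h. PAI-1 measured by ELISA; activity fitted in positive direction versus DMSO. Parallel SRB staining assessed overt cytotoxicity.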

[8] = BSK_BF4T_SRB: Viability Assessment in the BioMAP Diversity Plus: BF4T Assay (AID 2284274); conditions: primary human bronchial epithelial cells with fibroblasts
In short: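 Co-culture of human bronchial epithelial cells and dermal fibroblasts (BioMAP BF4T) exposed 24 h. Total protein by sulforhodamine B staining (0.1% SRB after 10% TCA fixation, 560 nm) in parallel cultures; fitted vs DMSO.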

[9] = read-out: urokinase Plasminogen Activator (uPA), PLAU (gene 5328); experiment: BSK_BF4T_uPA: BioMAP Diversity Plus: BF4T Assay for urokinase Plasminogen Activator (uPA) Biomarker Activity (AID 2284275); conditions: primary human bronchial epithelial cells with fibroblasts
In short: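 Co-culture of human bronchial epithelial cells and dermal fibroblasts; uPA quantified by ELISA 24 hours after dosing, fitted relative to DMSO. Parallel SRB total-protein staining assessed overt cytotoxicity.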

[10] = read-out: Matrix Metallopeptidase 9 (MMP9), MMP9 (gene 4318); experiment: BSK_BF4T_MMP9: BioMAP Diversity Plus: BF4T Assay for Matrix Metallopeptidase 9 (MMP9) Biomarker Activity (AID 2284276); conditions: primary human bronchial epithelial cells with fibroblasts
In short: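 Co-culture of human bronchial epithelial cells and dermal fibroblasts dosed for 24 h; MMP-9 quantified by ELISA and fitted upward versus DMSO. Cytotoxicity monitored in parallel cultures by SRB total-protein staining at the biomarker time point.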

[11] = read-out: Intercellular Adhesion Molecule 1 (ICAM1), ICAM1 (gene 3383); experiment: BSK_BE3C_ICAM1: BioMAP Diversity Plus: BE3C Assay for Intercellular Adhesion Molecule 1 (ICAM1) Biomarker Activity (AID 2284278); conditions: primary human bronchial epithelial cells;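 further: cell-surface ICAM-1 protein level quantified by ELISA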
In short: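 Primary human bronchial epithelial cells were exposed to compound for 24 h, after which cell-surface ICAM-1 was quantified by ELISA. Activity was fitted in the gain-of-signal direction against DMSO as negative control and baseline.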

[12] = read-out: Interferon-inducible T-cell alpha chemoattractant (ITAC), CXCL11 (gene 6373); experiment: BSK_BE3C_ITAC: BioMAP Diversity Plus: BE3C Assay for Interferon-inducible T-cell alpha chemoattractant (ITAC) Biomarker Activity (AID 2284279); conditions: primary human bronchial epithelial cells
In short: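 Steps: dose human bronchial epithelial cells with chemical; incubate 24 h; measure I-TAC by ELISA; fit endpoint in positive direction against DMSO control. Cytotoxicity was checked in parallel cultures by SRB staining at harvest.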

[13] = read-out: Interleukin-8 (IL8), CXCL8 (gene 3576); experiment: BSK_BE3C_IL8: BioMAP Diversity Plus: BE3C Assay for Interleukin-8 (IL8) Biomarker Activity (AID 2284280); conditions: primary human bronchial epithelial cells
In short: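 IL-8 signal gain, normalised to DMSO vehicle, was scored after a 24 h chemical exposure of primary human bronchial epithelial cells, with detection by ELISA.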

[14] = read-out: Epidermal growth factor receptor (EGFR), EGFR (gene 1956); experiment: BSK_BE3C_EGFR: BioMAP Diversity Plus: BE3C Assay for Epidermal growth factor receptor (EGFR) Biomarker Activity (AID 2284281); conditions: primary human bronchial epithelial cells
In short: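 Compound is added to human bronchial epithelial cells, cells incubate 24 h, then EGFR is detected by ELISA. Values reflect positive-direction fitting relative to DMSO.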

KRT18 (gene 3875) [15] = experiment: BSK_BE3C_Keratin818: BioMAP Diversity Plus: BE3C Assay for Keratin 818 Biomarker Activity (AID 2284282); conditions: primary human bronchial epithelial cells
In short: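 Human primary bronchial epithelial cells in the BE3C system were exposed to test chemical for 24 h, then Keratin 8/18 was quantified by ELISA. Activity was fitted in the positive direction against DMSO as negative control and baseline.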

[16] = read-out: Matrix Metallopeptidase 9 (MMP9), MMP9 (gene 4318); experiment: BSK_BE3C_MMP9: BioMAP Diversity Plus: BE3C Assay for Matrix Metallopeptidase 9 (MMP9) Biomarker Activity (AID 2284283); conditions: primary human bronchial epithelial cells
In short: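 Cells were dosed, incubated 24 h, then assayed for MMP-9 by ELISA; activity was fitted upward against DMSO. The system used human lung primary bronchial epithelial cells, with SRB total-protein staining run alongside for cytotoxicity.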

[17] = read-out: Plasminogen activator inhibitor-1 (PAI1), SERPINE1 (gene 5054); experiment: BSK_CASM3C_PAI1: BioMAP Diversity Plus: CASM3C Assay for Plasminogen activator inhibitor-1 (PAI1) Biomarker Activity (AID 2284284); conditions: primary human coronary artery smooth muscle cells;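 further: PAI-1 protein level measured by ELISA 24 h after dosing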
[18] = read-out: Vascular cell adhesion molecule 1 (VCAM1), VCAM1 (gene 7412); experiment: BSK_IMphg_VCAM1: BioMAP Diversity Plus: IMphg Assay for Vascular cell adhesion molecule 1 (VCAM1) Biomarker Activity (AID 2284286); conditions: primary human endothelial cells with macrophages
In short: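 Human venular endothelial cells co-cultured with macrophages; VCAM-1 quantified by ELISA 24 h after dosing, fitted in the positive direction against DMSO. Cytotoxicity was checked in parallel cultures by SRB total-protein staining (0.1% SRB after 10% TCA fixation, 560 nm).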

[19] = read-out: Intercellular Adhesion Molecule 1 (ICAM1), ICAM1 (gene 3383); experiment: BSK_hDFCGF_ICAM1: BioMAP Diversity Plus: hDFCGF Assay for Intercellular Adhesion Molecule 1 (ICAM1) Biomarker Activity (AID 2284287); conditions: primary human foreskin fibroblasts
In short: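 Primary human foreskin fibroblasts (hDFCGF system) dosed with chemical; ICAM-1 quantified by ELISA at 24 h relative to DMSO. Parallel SRB total-protein staining to assess overt cytotoxicity.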

CD40, CD40 (gene 958) = experiment: BSK_IMphg_CD40: BioMAP Diversity Plus: IMphg Assay for CD40 Biomarker Activity (AID 2284288); conditions: primary human endothelial cells with macrophages
In short: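 Venular endothelial cells co-cultured with macrophages (human primary), CD40 measured by ELISA 24 h after dosing. Positive-direction fit vs DMSO baseline; cytotoxicity tracked by SRB total-protein staining in parallel cultures.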

Measured: AC50

FC(F)=C(F)C(F)(F)C(F)(F)C(F)(F)C(F)(F)C(F)(F)C(F)(F)F
inactive: all assays above

C[Si](C)(C)C(F)(F)C(F)(F)C(F)(F)F
inactive: all assays above

FC(F)C(F)(F)COCC1CO1 (configuration not stated)
inactive: all assays above

FC(F)(F)C(F)(F)C(F)(F)C(F)(F)C(F)(F)C(F)(F)I
active: [2] 25.6 µM and 26.5 µM | [3] 14 µM and 21.6 µM
inactive: all other assays above

OCc1c[nH]c2ccccc12
active: [3] 16.8 µM
inactive: [2] | [4]

O=C(Cl)C(F)(F)C(F)(F)C(F)(F)C(=O)Cl
inactive: all assays above

S=P(N1CC1)(N1CC1)N1CC1
inactive: [2] | [3] | [4]

FC(F)(F)COC(OCC(F)(F)F)OCC(F)(F)F
inactive: all assays above

Cc1cccc(O)c1C
inactive: [2] | [3] | [4]

OC(O)(C(F)C(O)(O)C(F)(F)F)C(F)(F)F
active: [4] 0.991 µM | [13] 22 µM
inactive: KRT18 (gene 3875) [1] | [2] | [3] | [4] | [5] | [6] | [7] | [8] | [9] | [10] | [11] | [12] | [13] | [14] | KRT18 (gene 3875) [15] | [16] | [17] | [18] | [19] | CD40, CD40 (gene 958)

O=S(=O)(O)CCC(F)(F)C(F)(F)C(F)(F)C(F)(F)C(F)(F)C(F)(F)F
inactive: all assays above

NCC(F)(F)C(F)(F)C(F)(F)C(F)(F)F
inactive: KRT18 (gene 3875) [1] | [2] | [3] | [4] | [5] | [6] | [7] | [8] | [9] | [10] | [11] | [12] | [13] | [14] | KRT18 (gene 3875) [15] | [16] | [17] | [18] | [19] | CD40, CD40 (gene 958)
active: [4] 0.307 µM

OCCC(F)(F)C(F)(F)C(F)(F)C(F)(F)F
inactive: all assays above
